Data published in PubChem BioAssay AID1159580 (chemical genetic matrix, 2015).
About 2,000 (36%) of roughly 5,500 compounds were called active. Roughly 18% stayed inconclusive and do not appear here. Rule as the data show it: active = normalized growth mostly below about 0.91 (no sharp cut-off); inconclusive = no clear call, values can overlap the other calls; inactive = mostly above about 0.92. Some of the results follow.

Assay: chemical genetic growth profiling, strain panel (AID 1159580);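 also: tested at 20 µM; growth read once vehicle control cultures reached saturation at 30 °C; 1 = growth at the plate median or of vehicle wells; lower values mean less growth of the strain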
Settings: S. cerevisiae deletion strains, growth OD

Measured: normalized growth

NC1CCN(O)C1=O (stereo not given)
inactive: locus YAL013W, strain DEP1, hits give low values 1.02 | locus YAL040C, strain CLN3, hits give low values 1.02 | locus YCL061C, strain MRC1 (second series), hits give low values 1.02 | locus YDR363W, strain ESC2, hits give low values 0.986 | locus YER002W, strain NOP16, hits give low values 1.01 | locus YGR078C, strain PAC10, hits give low values 1.02 | locus YNL175C, strain NOP13, hits give low values 1.01 | locus YNL197C, strain WHI3, hits give low values 0.997 | locus YNL224C, strain SQS1, hits give low values 1.02 | locus YOR083W, strain WHI5 (second series), hits give low values 0.985
